Drawing on PubChem BioAssay, this text covers composite z-score and z-score for five compounds.

The nature of assay [1]: anti-His antibody binders, primary screen, artefact control for SMM control protein annotation, biochemical, small-molecule microarray, 635 nm fluorescence (AID 1128).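 Note: score merges feature fluorescence with signal-to-noise for each printed compound spot.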 The note with it: anti-His Alexa647 antibody binding, higher = more signal.
Assay [2] has as its system Human papillomavirus type 1a E7 protein (residues 1-88). Nature of the assay: HPV1a E7 small-molecule binders, primary screen, biochemical, small-molecule microarray, residues 1-88, 635 nm (AID 1129). The note with it: small-molecule microarray binding, fluorescence 635 nm; higher = more signal.
Assay [3] concerns the target Focal adhesion kinase 1 (Homo sapiens) (UniProt Q05397). Nature of the assay: small-molecule microarray binders of FAK, primary screen, biochemical, 635/667 nm fluorescence, BSA, DTT (AID 1130).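 Note: composite of spot emission at 667 nm and signal to noise over triplicate slides.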 The note with it: PTK2 binding, 635 nm fluorescence, higher = more signal.
The test system of assay [4] is Fibrinogen (Alexa647-labelled). Nature of the assay: fibrinogen binders on compound microarrays, profiling panel, artefact control for SMM control-protein annotation, biochemical, small-molecule microarray, 635/667 nm fluorescence (AID 1131).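 Note: z-score merges 667 nm fluorescence with per-spot signal-to-noise over triplicate slides.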 The note with it: fibrinogen-A647 binding fluorescence, higher = more signal.
The target in assay [5] is Follistatin (Homo sapiens) (UniProt P19883). The experiment in a line: follistatin binders on small-molecule microarrays, primary screen, biochemical, small-molecule microarray, 635/667 nm fluorescence (AID 1132). The note with it: FST binding, 635 nm fluorescence, higher = more signal.
Assay [6] has as its target Fibroblast growth factor 2 (Homo sapiens) (UniProt P09038). Nature of the assay: FGF2 binders on small-molecule microarrays, primary screen, biochemical, small-molecule microarray, 635/667 nm fluorescence (AID 1133). The note with it: small-molecule microarray binding, FGF2, fluorescence 635/667; higher = more signal.
Assay [7] can be described thus: mitochondrial membrane potential change in A549 cells, profiling panel, cell-based, JC-1 fluorescence, basal, 24 h, 100 nL (AID 1138).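 Note: A549 lung adenocarcinoma cells under basal conditions with no added stimulus; test concentration not given here.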 The note with it: higher = more signal.
For assay [8], the system named is Lefty1. Nature of the assay: Lefty1 binders on small-molecule microarrays, primary screen, biochemical, small-molecule microarray, 635/667 nm fluorescence (AID 1139). The note with it: small-molecule microarray binding, fluorescence 635/667; higher = more signal.
For assay [9], the system named is wheat germ agglutinin (Triticum aestivum), Alexa647-labelled. Nature of the assay: wheat germ agglutinin binders on compound microarrays, profiling panel, artefact control for SMM control-protein annotation, biochemical, small-molecule microarray, 635/667 nm fluorescence (AID 1140).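 Note: score merges 667 nm feature emission with signal to noise over triplicate slides.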 The note with it: WGA-A647 binding, 635 nm fluorescence, higher = more signal.
Assay [10] addresses Luciferin 4-monooxygenase (Photinus pyralis) (UniProt P08659). Nature of the assay: firefly luciferase enzyme inhibitors, primary screen, biochemical, luminescence, purified enzyme, 2006 set (AID 1141).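 Note: cell-free assay with purified firefly luciferase at 100 ng per well in PBS; test concentration not given here.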 The note with it: SteadyGlo luminescence, 30 min, higher = more signal, called active from +8 up or from −8 down.
Assay [11] deals with Wnt5a (protein binding on small-molecule microarray). Nature of the assay: Wnt5a binders on small-molecule microarray, primary screen, biophysical, 635/667 nm fluorescence (AID 1142).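 Note: fluorescence read at 667 nm with signal to noise per printed feature.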 The note with it: 635 nm fluorescence, higher = more signal.
Assay [12] is described as follows: cell viability in Huh7 cells, primary screen, cytotoxicity control for HCV replication inhibitor project, CellTiter-Glo luminescence, basal, 48 h (AID 1143).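 Note: Huh7 hepatoma cells carrying a hepatitis C replication reporter with no stimulus; test concentration not given here.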 The note with it: Huh7 HCV replicon, higher = more signal, called active from +8 up or from −8 down. In general terms: Cellular ATP, detected with luciferase, serves as a proxy for viable cell number.
The nature of assay [13]: P. aeruginosa biofilm formation inhibitors, primary screen, PAO1 strain, BacTiter-Glo luminescence, LB-PBS (AID 1144). The note with it: 12 h, higher = more signal.
Assay [14] is described as follows: CREB reporter modulators without forskolin, primary screen, cell-based, PC12, CRE-LacZ reporter, unstimulated (AID 1145). The note with it: no forskolin, luminescence, 4.5 h, higher = more signal, called active from +8 up or from −8 down.
Assay [15] is described as follows: CREB reporter modulators under forskolin, primary screen, cell-based, PC12, CRE-LacZ reporter, forskolin-stimulated (AID 1146).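 Note: PC12 cells with 6xCRE LacZ reporter stimulated by forskolin 10 µM; beta-galactosidase reporter signal reflecting CREB driven transcription.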 The note with it: luminescence, 4.5 h, higher = more signal, called active from +8 up or from −8 down.
Assay [16] has as its target Streptavidin (Streptomyces avidinii) (UniProt P22629). The experiment in a line: streptavidin binders on small-molecule microarray, primary screen, artefact control for SMM compound annotation, biophysical, 635/667 nm fluorescence (AID 1147).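 Note: signal reflects streptavidin binding to arrayed compounds as a control protein.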 The note with it: streptavidin binding, higher = more signal.
The nature of assay [17]: small-molecule binders of probe aInhba, primary screen, biochemical, small-molecule microarray, 635/667 nm fluorescence (AID 1148).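 Note: score merges 667nm spot fluorescence with signal-to-noise for antibody binding to printed compounds.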 The note with it: higher = more signal.
The target in assay [18] is Torsin-1A (Homo sapiens) (UniProt O14656). Nature of the assay: torsin A binders from cell lysate, primary screen, small-molecule microarray, wild-type, 635/667 nm (AID 1149). The note with it: COS7 hTOR1A-WT lysate, 635 nm fluorescence, higher = more signal.
For assay [19] the target is unchanged. The experiment in a line: small-molecule binders of mutant TOR1A in lysate, primary screen, cell lysate, small-molecule microarray, COS7 lysate, 635/667 nm fluorescence (AID 1150).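 Note: score pools 667 nm emission and signal to noise measuring lysate protein binding.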 The note with it: COS7 hTOR1A mutant lysate, 635 nm fluorescence, higher = more signal.
In assay [20] the test system is Sonic hedgehog protein (Shh). Nature of the assay: small-molecule binders of Shh protein, primary screen, biochemical, small-molecule microarray, 635/667 nm fluorescence (AID 1151).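 Note: Shh protein binding to compounds spotted on small-molecule microarray slides; score combines spot fluorescence intensity with signal-to-noise across triplicate slides.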 The note with it: small-molecule microarray binding, 635 nm fluorescence; higher = more signal.

Active and inactive are the calls of the source. Unless noted, the rule behind the calls is not given here.

Focal adhesion kinase 1 (Homo sapiens), sequence (Q05397 whole entry, looked up): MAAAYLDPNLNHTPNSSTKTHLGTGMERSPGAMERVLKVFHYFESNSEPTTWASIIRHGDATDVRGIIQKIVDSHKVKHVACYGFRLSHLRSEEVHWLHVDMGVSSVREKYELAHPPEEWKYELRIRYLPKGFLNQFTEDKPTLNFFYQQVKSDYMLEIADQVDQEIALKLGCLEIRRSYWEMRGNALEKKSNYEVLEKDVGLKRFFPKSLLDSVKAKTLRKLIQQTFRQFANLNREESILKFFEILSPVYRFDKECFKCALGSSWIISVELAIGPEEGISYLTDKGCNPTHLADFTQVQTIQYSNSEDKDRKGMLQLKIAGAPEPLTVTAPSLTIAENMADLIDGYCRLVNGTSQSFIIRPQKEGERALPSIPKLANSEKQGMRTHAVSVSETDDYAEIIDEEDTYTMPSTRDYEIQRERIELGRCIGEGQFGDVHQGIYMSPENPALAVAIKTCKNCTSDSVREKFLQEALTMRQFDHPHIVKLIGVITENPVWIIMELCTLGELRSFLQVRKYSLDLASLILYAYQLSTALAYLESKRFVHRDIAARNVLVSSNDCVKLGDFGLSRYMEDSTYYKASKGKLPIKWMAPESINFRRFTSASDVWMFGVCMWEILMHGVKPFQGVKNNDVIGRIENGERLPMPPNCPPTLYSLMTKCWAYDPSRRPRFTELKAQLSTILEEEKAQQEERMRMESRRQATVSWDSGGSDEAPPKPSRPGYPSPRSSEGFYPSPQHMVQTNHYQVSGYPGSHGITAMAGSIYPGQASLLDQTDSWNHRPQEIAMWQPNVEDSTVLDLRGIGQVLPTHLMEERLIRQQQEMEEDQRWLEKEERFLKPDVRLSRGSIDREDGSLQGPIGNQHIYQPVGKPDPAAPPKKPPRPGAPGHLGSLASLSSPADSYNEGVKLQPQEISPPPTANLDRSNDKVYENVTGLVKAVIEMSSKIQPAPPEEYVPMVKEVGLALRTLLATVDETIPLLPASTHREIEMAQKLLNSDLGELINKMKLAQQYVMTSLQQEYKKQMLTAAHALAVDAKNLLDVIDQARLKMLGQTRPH
Luciferin 4-monooxygenase (Photinus pyralis), sequence (P08659 whole entry, looked up): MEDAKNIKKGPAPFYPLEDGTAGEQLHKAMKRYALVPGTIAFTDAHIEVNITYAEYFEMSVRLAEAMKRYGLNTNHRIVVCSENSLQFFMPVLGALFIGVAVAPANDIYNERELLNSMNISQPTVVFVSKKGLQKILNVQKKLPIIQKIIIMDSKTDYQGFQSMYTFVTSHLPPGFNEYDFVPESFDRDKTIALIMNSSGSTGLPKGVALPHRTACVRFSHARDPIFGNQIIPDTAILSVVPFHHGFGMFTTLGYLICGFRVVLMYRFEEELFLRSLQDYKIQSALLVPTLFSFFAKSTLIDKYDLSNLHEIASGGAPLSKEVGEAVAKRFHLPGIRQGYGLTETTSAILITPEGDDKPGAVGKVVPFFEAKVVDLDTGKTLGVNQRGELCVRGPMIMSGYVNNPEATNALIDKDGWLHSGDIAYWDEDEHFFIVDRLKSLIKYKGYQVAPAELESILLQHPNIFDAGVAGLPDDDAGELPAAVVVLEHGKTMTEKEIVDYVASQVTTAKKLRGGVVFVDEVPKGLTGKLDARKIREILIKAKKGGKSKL
Streptavidin (Streptomyces avidinii), sequence (P22629 whole entry, looked up): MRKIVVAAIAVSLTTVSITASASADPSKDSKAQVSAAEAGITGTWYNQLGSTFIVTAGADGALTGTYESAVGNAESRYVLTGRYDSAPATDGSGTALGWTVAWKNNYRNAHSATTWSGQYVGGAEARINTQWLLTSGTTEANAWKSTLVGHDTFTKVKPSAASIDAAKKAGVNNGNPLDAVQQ
Follistatin (Homo sapiens), sequence (P19883 whole entry, looked up): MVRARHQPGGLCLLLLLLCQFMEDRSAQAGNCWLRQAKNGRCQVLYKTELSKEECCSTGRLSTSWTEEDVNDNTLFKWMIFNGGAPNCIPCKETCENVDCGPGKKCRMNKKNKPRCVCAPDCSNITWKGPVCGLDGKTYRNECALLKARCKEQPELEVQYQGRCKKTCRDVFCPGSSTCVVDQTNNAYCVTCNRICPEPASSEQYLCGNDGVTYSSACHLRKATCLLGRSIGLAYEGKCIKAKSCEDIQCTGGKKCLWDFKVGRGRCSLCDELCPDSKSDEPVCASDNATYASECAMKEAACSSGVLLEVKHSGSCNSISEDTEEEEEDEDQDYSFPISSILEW
Torsin-1A (Homo sapiens), sequence (O14656 whole entry, looked up): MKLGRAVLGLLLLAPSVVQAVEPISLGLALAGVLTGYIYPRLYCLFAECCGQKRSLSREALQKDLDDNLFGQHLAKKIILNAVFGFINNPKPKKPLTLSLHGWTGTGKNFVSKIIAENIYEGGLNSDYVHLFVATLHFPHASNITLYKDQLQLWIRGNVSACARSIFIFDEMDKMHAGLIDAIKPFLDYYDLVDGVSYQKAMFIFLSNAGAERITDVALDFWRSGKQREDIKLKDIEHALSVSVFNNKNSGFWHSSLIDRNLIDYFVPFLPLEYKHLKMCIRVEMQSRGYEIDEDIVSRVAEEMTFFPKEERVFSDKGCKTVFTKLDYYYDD
Fibroblast growth factor 2 (Homo sapiens), sequence (P09038 whole entry, looked up): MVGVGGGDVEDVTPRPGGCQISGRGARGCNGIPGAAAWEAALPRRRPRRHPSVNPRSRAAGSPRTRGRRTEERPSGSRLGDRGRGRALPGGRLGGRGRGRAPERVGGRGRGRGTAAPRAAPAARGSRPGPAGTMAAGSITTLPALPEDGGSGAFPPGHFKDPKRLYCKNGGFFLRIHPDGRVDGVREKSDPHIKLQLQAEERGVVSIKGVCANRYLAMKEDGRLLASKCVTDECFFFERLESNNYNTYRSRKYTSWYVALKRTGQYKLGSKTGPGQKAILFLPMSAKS

Take `CCCCCN1CC=CC23O[C@@H]4/C=C\CCCOC(=O)C4[C@H]2C(=O)N(C(CO)C(C)C)[C@@H]3C1=O` (stereo not given in full): the composite z-score is -0.208 in [1]; -0.376 in assay [2]; -0.295 in assay [3]; -0.796 in assay [4]; 0.0945 in [5]; -0.603 in assay [6]. Besides, the composite z-score in [8] is 0.418; in assay [9], 0.869; in assay [11], 0.175; in [16], -0.739; in assay [17], -0.128; in assay [18], -0.731. Besides, the composite z-score was -0.436 in assay [19] and 0.976 in assay [20]. In addition, the z-score in assay [7] is -0.46; in assay [10] it was 0.451 (inactive); in assay [12], -0.0623 (inactive); in assay [13] it was -1.6 (inactive); in [14], -0.899 (inactive); in assay [15] it was 0.373 (inactive).
Consider `C=C(CCCC)/C(=C/C[C@@H](OC(C)=O)c1ccccc1OCCO)c1cnc2ccccc2c1`, for which the composite z-score in assay [1] was 1.46; in assay [2] it was 0.356; in [3], 0.0147; in assay [4] it was 0.143; in [5] it was 1.31; in assay [6], 0.908. Further, the composite z-score in assay [8] is 0.736; in [9], 0.454; in assay [11], 0.0953; in assay [16] it was -0.0227; in assay [17], -0.0736; in [18] it was 1.11. Besides, the composite z-score in assay [19] was -0.438; in [20] it was 1.02. For the same compound, the z-score in assay [7] was 0.222; in [10], -0.754 (inactive); in assay [12], -1.6 (inactive); in assay [13], -0.131 (inactive); in assay [14], 2.02 (inactive); in assay [15], -0.185 (inactive).
Turning to `CN1C(=O)C2C=CC(C(O)c3ccc(-c4ccccc4)s3)N(N(c3ccccc3)c3ccccc3)C2C1=O` (stereo not given), the composite z-score is 0.0993 in [1]; 0.628 in assay [2]; 0.162 in assay [3]; 0.528 in assay [4]; 1.14 in assay [5]; -0.314 in assay [6]. For the same compound, the composite z-score is -0.119 in [8]; 1.08 in assay [9]; 0.123 in [11]; 1.14 in assay [16]; 0.12 in assay [17]; 0.91 in assay [18]. In addition, the composite z-score in assay [19] is -0.0126; in assay [20], 0.409. The z-score in [7] was 0.767; in [10] it was -0.377 (inactive); in assay [12] it was -0.0598 (inactive); in assay [13], -0.468 (inactive); in assay [14] it was -0.14 (inactive); in [15], -0.101 (inactive).
Take `O=C1O[C@H](c2ccccc2)[C@H](c2ccccc2)N2[C@H]1[C@@H](C(=O)O)[C@]1(C(=O)Nc3ccc(C#CCCO)cc31)[C@H]2c1ccc(O)cc1`: the composite z-score in assay [1] was 0.0887; in [2], 0.0227; in assay [3], 0.724; in assay [4], -0.862; in assay [5], 0.771; in assay [6], -0.317. Also, the composite z-score in [8] was -0.279; in assay [9], 0.349; in assay [11], -0.0604; in assay [16], -0.668; in assay [17] it was 0.161; in [18], 0.309. Also, the composite z-score in [19] turned out to be 0.499; in assay [20], 0.0441. Besides, the z-score in assay [7] is 1.07; in assay [10] it was -1.72 (inactive); in [12], -1.04 (inactive); in assay [13], 0.301 (inactive); in [14], -1.28 (inactive); in assay [15], -1.37 (inactive).
Consider `CC1(C)[C@@H]2CC(C(O)C3C=CC4C(=O)N(c5ccccc5)C(=O)C4N3Nc3ccccc3)=C[C@H]1C2` (stereo not given in full), for which the composite z-score is -0.21 in [1]; 0.598 in assay [2]; 1.13 in assay [3]; 0.153 in assay [4]; 0.955 in assay [5]; 0.329 in assay [6]. Moreover, the composite z-score in assay [8] was -0.409; in assay [9], 0.241; in assay [11], 0.0836; in [16], 0.595; in assay [17], 0.571; in assay [18], -0.37. The composite z-score in [19] was -0.233; in [20], -0.385. Also, the z-score in [7] is 1.01; in assay [10] it was 0.486 (inactive); in [12] it was 0.355 (inactive); in assay [13], -0.959 (inactive); in [14], 1 (inactive); in [15], 0.874 (inactive).
